# In the library only some 3.7% were active in any assay of this set; here they are far more common.
# miR-21 reporter: qHTS Assay for Modulators of miRNAs and/orActivators of miR-21 | 340,000 tested, under 10 active | Potency, µM (top dose mostly 38.3 µM), hits mostly activators | HeLa miR-21 FLuc reporter, luciferase, 48 h;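 further: miR-21 action dims this reporter so a rising signal means less miR-21 action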
#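 HeLa cells stably expressing CMV-driven firefly luciferase with a downstream miR-21 binding sequence, endogenously expressing miR-21, were treated with titrations (up to about 40uM final) for 48 hours at 37 degree Celsius. Luciferase luminescence was read after lysis.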
# Nrf2 activator: qHTS of Nrf2 Activators; AREc32 ARE-luciferase reporter (MCF7-derived line), luminescence, 24 h; Potency, µM (series often up to 46.1 µM), usual class: activators; hit rate 0.31% among 410,000; further: nearly all actives have a fitted effect of over 65% in size
#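 Luminescent ARE reporter assay in AREc32_Fluc cells: overnight plating at 37 deg C, 24 hr compound incubation, Steady-Glo added, 30 min RT before reading.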
# IL2 activator: qHTS of IL-2 Activators. IL-2 activation reporter assay, cell-based qHTS; stimulated with anti-CD3/CD4/CD28 beads; in transgenic mouse T cells. activation, % (series mostly up to about 46 µM). hit rate 0.065% among 360,000. AID 652025, 2013; in the data active means activation above about 50%; inconclusive means mostly about 30% to 49%
#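 Unstimulated transgenic mouse T cells preincubated 60 min with compound, then stimulated with anti-CD3/anti-CD4-coated beads plus anti-CD28 for 18 h at 37 degrees C. IL-2 response read as EGFP and DsRed fluorescence by plate cytometry.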
# ClpP mod: qHTS Assay for Activators of ClpP | ATP-dependent Clp protease proteolytic subunit (Bacillus subtilis (strain 168)), P80244 | purified B. subtilis ClpP, FRET peptide cleavage, 20 min | Potency, µM (highest dose often 57.5 µM) | hit rate 1.9% among 340,000 | AID 651965, 2013; active means well fitted falling curve with a large enough effect; inconclusive means small, poorly fitted or top-dose-only effect; inactive means no such curve, though single readings can be large or run the other way; further: the source files actives as falling curves though it sought activators and does not explain the sign; nearly all actives have a fitted effect of over 65% in size
# Target sequence (P80244 whole entry, looked up): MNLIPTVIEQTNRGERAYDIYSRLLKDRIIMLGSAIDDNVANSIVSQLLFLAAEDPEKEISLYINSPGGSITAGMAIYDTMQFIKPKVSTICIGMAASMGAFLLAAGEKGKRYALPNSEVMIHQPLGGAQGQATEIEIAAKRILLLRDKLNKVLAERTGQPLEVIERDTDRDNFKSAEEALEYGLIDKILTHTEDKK
#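 FRET quenching reversal measured ClpP activation: 10 microg/mL B. subtilis ClpP at pH 8 with the FRET-FV decapeptide, read at 430 nm after 320 nm excitation. The 20-min minus 0-min signal was scaled between DMSO/no-enzyme wells and ADEP (5.8 microM final).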
# Nrf2 inh: Nrf2 qHTS screen for inhibitors | AID 504444, 2011 | hit rate 2.1% among 360,000 | Potency, µM (titrated, usually from 46 µM), actives largely listed as inhibitors | A549 ARE-Fluc reporter, luciferase luminescence, 18-24 h; further: nearly all actives have a fitted effect of over 60% in size
#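 A549 ARE_Fluc cells, 5000/well, 5% FBS OPTI-MEM; compounds in dose-response, 18-24 h at 37 °C/5% CO2; CellTiter-Fluor viability read (Ex 405/Em 525), then BugLite luciferase luminescence = Nrf2 activity.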
# A549 viability: Nrf2 qHTS screen for inhibitors: counterscreen for cytotoxicity | A549 ARE-Fluc cells, CellTiter-Fluor viability, 18-24 h | Potency, µM (series often up to 46 µM), actives largely listed as inhibitors | hit rate 0.16% among 390,000 | AID 504648, 2011
#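 A549 ARE-Fluc cells in 5% FBS OPTI-MEM, 5000 cells/well, rested 2 h then exposed to compounds in concentration-response for 18-24 h at 37 °C. Viability by CellTiter-Fluor fluorescence (Ex 405/Em 525) after 30 min; luciferase luminescence (BugLite, 15 min, RT) read afterwards.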
# Numbers stand for hits; – = inactive; ? = inconclusive; · = no result shown. Unless noted, the call rests on the fitted dose curve; in most records, active means well fitted curve in the direction sought with a large enough effect; inconclusive means small, poorly fitted or top-dose-only effect, or another doubt; inactive means no such curve, though single readings can be large; an effect the other way counts as inactive or inconclusive.
SMILES,miR-21 reporter,Nrf2 activator,IL2 activator,ClpP mod,Nrf2 inh,A549 viability
CCOC(=O)Nc1ccc(/C=C/c2ccnc3ccccc23)cc1,·,·,·,–,·,·
COc1cccc(-c2csc(N3CCN(C(=O)Nc4ccc(Cl)cc4)CC3)n2)c1,–,–,–,–,14.6µM,?
O=C(/C=C/c1ccc([N+](=O)[O-])cc1)Nc1cccc(S(=O)(=O)NC2=NCCCCC2)c1,·,–,–,?,18µM,–
CCCCNC(=O)c1cc2c(=O)n3cccc(C)c3nc2n1C,–,·,·,·,·,·
Cc1ccc(Cl)c2sc(NC(=O)C3CC3)nc12,–,?,–,–,–,–
COc1ccc(C)cc1NS(=O)(=O)c1cnc(N)nc1,–,–,·,–,·,–
CC(=O)c1c(C)[nH]c(C(=O)CN2CCN(S(=O)(=O)c3ccccc3F)CC2)c1C,·,–,–,–,26µM,–
O=C(NCc1cccs1)c1ccc(CSc2nc3cccnc3n2Cc2ccccc2)cc1,–,–,·,–,?,–
Clc1ccc(Cn2c(-c3cccnc3Cl)nc3ccccc32)c(Cl)c1,–,–,–,–,18.4µM,?
O=C(Nc1cccc(S(=O)(=O)NC2=NCCCCC2)c1)c1ccc(Cl)cc1,·,–,–,–,15µM,–
Cc1c(C(=O)Nc2ccc(F)cc2F)nnn1-c1ccccc1Br,–,–,·,–,–,–
COc1ccccc1C(=O)Nc1ccc(S(=O)(=O)N2CCOCC2)cc1,–,–,–,–,·,–
O=C(COc1ccc([N+](=O)[O-])cc1)N1CCC(c2nc3ccccc3s2)CC1,–,–,·,–,15µM,–
O=C(CSC1=Nc2ccccc2C2=NC(CCC(=O)NC3CCCCC3)C(=O)N12)Nc1cccc(C(F)(F)F)c1 (stereo not drawn),–,–,·,?,12µM,?
O=C(NCCCc1nc2ccccc2n1Cc1ccc(Cl)cc1)c1ccco1,–,–,·,–,–,–
O=C(CSC1=Nc2ccccc2C2=NC(CCC(=O)NC3CCCCC3)C(=O)N12)Nc1cccc(Cl)c1 (stereo not drawn),–,–,·,–,?,?
COCCCNc1nc2ccccc2nc1NS(=O)(=O)c1cc(Cl)ccc1Cl,–,–,–,–,21µM,–
O=C(CCl)N1N=C(c2ccco2)CC1c1ccco1 (stereo not drawn),?,16µM,–,·,–,–
CCOC(=O)c1cc2c(=O)n3ccccc3nc2n(CCOC)c1=NC(=O)c1ccncc1,–,–,–,12.6µM,–,–
CCOC(=O)c1ccc(NC(=O)c2ccc(CN3C(=O)CCn4nc(C)cc43)cc2)cc1,–,–,·,?,?,–
COc1ccc(OC2CCN(S(=O)(=O)c3ccc(OC)c(OC)c3)CC2)cc1,–,–,–,–,16µM,–
CS(=O)(=O)c1cccc(NC(=O)C2CC2)c1,–,–,–,·,–,–
COc1ccccc1C(=O)Nc1ccc(S(=O)(=O)N2CCC(C)CC2)cc1,–,–,–,–,23µM,–
Clc1ccc(-c2nnc(-c3ccc4ccccc4c3)o2)cc1,·,–,–,–,?,–
COCCNC(=O)c1c(N)n(-c2cccc(C)c2)c2nc3ccccc3nc12,–,–,–,–,?,?
SMILES,miR-21 reporter,Nrf2 activator,IL2 activator,ClpP mod,Nrf2 inh,A549 viability
O=C(Nc1ccc2oc(-c3ccncc3)nc2c1)c1ccc2c(c1)OCCO2,–,–,–,·,?,–
NS(=O)(=O)c1ccc(CNC(=S)Nc2ccc(Cl)c(Cl)c2)cc1,–,–,–,·,–,–
O=C(c1ccncc1)N1CCN(C(=O)c2cccc3ccccc23)CC1,–,–,–,14µM,–,–
Cc1ccc(-c2noc(CN(C3CCCCC3)S(=O)(=O)c3ccc(Cl)cc3)n2)cc1,–,–,·,–,–,–
COc1ccc(N2CC(NC(=O)C3CC3)CC2=O)cc1OC (stereo not drawn),–,–,·,–,·,–
CCCCN(CCCC)c1cc(C)nc(-c2ccccc2O)n1,–,–,–,32µM,–,–
Cc1ccc(C)c(N2CCN(C(=O)c3cc(S(=O)(=O)N4CCCCC4)cn3C)CC2)c1,?,–,·,–,·,–
CCN1/C(=C/C=C/c2oc3ccc(-c4ccccc4)cc3[n+]2CC)Oc2ccc(-c3ccccc3)cc21,?,–,?,·,5.8µM,15µM
CCC(C)NS(=O)(=O)c1ccc(S(=O)(=O)N(CC(=O)Nc2ccccc2)Cc2ccco2)cc1 (stereo not drawn),–,–,–,–,13µM,–
COc1ccc(-c2cc(C(C)=O)c(C)n2CCC(=O)Nc2cc(Cl)ccc2C)cc1,–,–,·,–,·,–
COc1ccc2oc(C(=O)OCC(=O)Nc3ccccc3)c(C)c2c1,–,–,–,28µM,–,–
COc1ccc(/C=N/NC(=S)Nc2ccccc2)cc1COc1ccc(F)cc1F,–,–,–,35µM,–,–
CCc1ccc(CNC(=O)c2ccc(CSc3nc4ccncc4n3Cc3ccccc3)cc2)cc1,–,–,·,32µM,–,–
NS(=O)(=O)c1ccc(CCNC(=O)Nc2ccc(Cl)c(Cl)c2)cc1,–,–,–,–,21µM,–
COC(=O)c1oc2ccc(OC)cc2c1N,–,–,–,16µM,–,–
CCCC(C)NC(=O)CN(Cc1ccco1)S(=O)(=O)c1ccccc1 (stereo not drawn),·,–,–,–,–,–
O=c1c2ccccc2nc(-c2ccccc2)n1Cc1ccc(Cl)cc1,–,–,–,–,–,–
CC1=C(C(=O)OCc2ccc(C)cc2)C(c2cccc(F)c2F)CC(=O)N1 (stereo not drawn),–,–,·,–,23.1µM,–
COc1ccc(C2=C(C(C)=O)Sc3nnc(-c4ccc(C)cc4)n3N2C(C)=O)cc1OC,–,–,·,–,·,–
CCOC(=O)c1cc(-c2ccc(C)cc2)n(CCCC(=O)Nc2cc(C)ccc2C)c1,–,–,·,–,·,–
O=C(Nc1cccc(S(=O)(=O)N2CCCCCC2)c1)c1cc(=O)c2ccccc2o1,–,–,–,·,18µM,–
CCC(=O)N1c2ccccc2CC1C(=O)NCCc1ccccc1OC (stereo not drawn),–,–,·,–,·,–
O=C(NC(NNc1ccc([N+](=O)[O-])cc1)(C(F)(F)F)C(F)(F)F)c1ccccc1Cl,–,–,–,–,–,?
Cc1cccc(-n2ncc3c(N4CCCc5ccccc54)ncnc32)c1,–,–,–,32µM,·,–
COc1ccc2oc(C(=O)OC(C)C(=O)NC3(C#N)CCCCC3)c(C)c2c1 (stereo not drawn),·,–,–,25µM,–,–
